Screening results deposited in PubChem BioAssay by National Center for Advancing Translational Sciences (NCATS).
LASV entry inh: Lassa virus entry inhibition. Lassa virus pseudotype entry inhibition, cell reporter. Potency, µM (top dose mostly 37.9 µM), actives largely listed as inhibitors. actives 1.2% (n = 300,000); calls by dose curve; tested in HEK293 cells; note: nearly all actives have a fitted effect of over 50% in size
CHX counter: affects cycloheximide protein synthesis inhibition readout, counter-screen; cell reporter, cycloheximide protein synthesis inhibition counterscreen; max response, %; actives 12% (n = 300,000); in the data active = max response mostly above about 13%, no sharp cut-off; inactive = mostly below about 14%; note: read at 38.3 µM for the half of the compounds with a filed dose
Pf growth 48h: inhibits P. falciparum growth in the first generation, 48 h; AID 504832; actives 5.9% (n = 310,000); P. falciparum luciferase growth in erythrocytes, 48 h; Potency, µM (titrated, usually from 28.7 µM), actives largely listed as inhibitors
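First compound was added to culture medium, then infected red cells at 0.1% parasitemia and 2% hematocrit (final). After incubation at 37 C under 5% CO2, luciferase detection reagent was dispensed and light output recorded.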
MARV entry inh: blocks Marburg virus binding to or entry into cells; Marburg virus pseudotyped entry inhibition, cell reporter; Potency, µM (highest dose often 37.8 µM), hits mostly inhibitors; actives 1.8% (n = 300,000); calls by dose curve; tested in HEK293 cells
Shiga inhibitor: blocks Shiga toxin action in Vero cells; Vero cells, Shiga toxin protein synthesis inhibition reporter; inhibition, % at 38.7 µM; actives 9.2% (n = 290,000); AID 2315; in the data active = inhibition mostly above about 28%, no sharp cut-off; inactive = mostly below about 43%
Pf growth 96h: inhibits malaria parasite growth, 96 h | AID 504834 | Potency, µM (doses to about 28.7 µM), most hits filed as inhibitors | actives 6.9% (n = 320,000) | P. falciparum luciferase reporter growth, 96 h
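P. falciparum expressing integrated firefly luciferase grown in erythrocytes (2% hematocrit, 0.05% parasitemia final) with compounds for 96 hours at 37 C, 5% CO2. Growth inhibition read as loss of luminescence after adding luciferase detection reagent.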
Hits are given with their value; – = inactive; ? = inconclusive; · = no result shown. A selection: hits, their analogues and other compounds. The true share with any hit is near 19%. Unless noted, calls come from the whole dose curve; as a rule, active = well fitted inhibition curve with a large enough effect; inconclusive = small, poorly fitted or top-dose-only effect, or another doubt; inactive = no such curve, though single readings can be large or run the other way.

SMILES	LASV entry inh	CHX counter	Pf growth 48h	MARV entry inh	Shiga inhibitor	Pf growth 96h
Cc1nnc(SC(C)C(=O)Nc2ccc(S(=O)(=O)N3CCCCCC3)cc2)s1 (stereo unspecified)	–	–	12µM	–	–	·
O=C(NCCCN1CCCC1=O)c1ccc(Cl)c(Cl)c1	–	–	–	–	–	–
COc1ccc(OCc2cc(C(=O)NC(C)Cc3ccccn3)no2)c(Cl)c1 (stereo unspecified)	?	35	?	–	37	–
Cc1csc(SCC(=O)NCc2cccs2)n1	–	–	–	?	–	?
CCOC(=O)C(C)Sc1ncc(OC)c(Sc2ccc(Cl)cc2)n1 (stereo unspecified)	–	–	–	–	–	–
Brc1ccc(-n2cnc(-c3ccccc3)c2)cc1	?	51	–	?	60	–
CCn1ccnc1CN(C)C(=O)c1cc(COc2ccccc2SC)on1	–	53.4	–	–	95.6	?
Cc1c(-c2cccc(Cl)c2)nc2ccccc2c1C(=O)OCC(=O)Nc1ccc2c(c1)OCO2	?	–	?	?	–	2.1µM
CN(C)c1ccc(N2C(=O)CSC2=S)cc1	–	19.3	–	–	61.9	5.22µM
CCn1cc(C(=O)NCc2ccc(C)cc2)c(=O)c2cc(S(=O)(=O)N3CCCCCC3)ccc21	6.31µM	·	·	·	·	·
COc1ccc(NC(=O)CN(C)C(=O)c2cn(-c3ccccc3)nc2-c2cccnc2)cc1	?	·	8.28µM	–	·	?
Cc1ccccc1OCCSc1nc(C)c(Cc2ccccc2)c(=O)[nH]1	–	·	·	–	·	·
O=S(=O)(NCc1cccs1)c1ccc(Br)cc1	·	–	–	·	–	–
O=C(Cc1cccc2ccccc12)N/N=C/c1ccc2cccc(O)c2n1	–	–	–	?	–	–
Cc1ccc(C(=O)CC(Nc2ccc(F)cc2)c2ccccc2)cc1 (stereo unspecified)	?	–	–	–	–	?
O=C(Cn1cnc2ccccc2c1=O)NCc1cccs1	–	–	–	–	–	–
O=C(Nc1cccc(Cl)c1)c1ccc(F)c(S(=O)(=O)NCc2ccc3c(c2)OCO3)c1	?	21	–	?	–	?
Cc1ccc(-c2nsc(SCC(=O)NCC3CCCO3)n2)cc1 (stereo unspecified)	–	–	–	–	56	–
CC1=CCC2C(=O)N(c3ccc4ccccc4n3)C(=O)C2C1 (stereo unspecified)	–	9.4	–	–	–	–
O=C(NCCN1CCN(Cc2ccc([N+](=O)[O-])cc2)CC1)C(=O)Nc1ccccc1	–	–	–	–	–	–
Cc1cc2ncc(-c3cccc(Cl)c3)cn2n1	–	48	–	?	75	–
CC(C)c1ccc(C2CC(=O)N3CN(Cc4ccco4)CSC3=C2C#N)cc1 (stereo unspecified)	–	–	?	–	–	?
CNC(=O)CSc1nnc(-c2ccco2)n1-c1cccc(C)c1C	–	–	?	–	–	?
COc1ccc(CNC(=O)Cn2nnc(-c3ccc(C(F)(F)F)cc3)n2)cc1	–	·	·	·	·	·
Cc1c(C(=O)N2CCN(c3ccccn3)CC2)sc2ncnc(N3CCN(c4ccccc4)CC3)c12	–	·	·	–	·	·
SMILES	LASV entry inh	CHX counter	Pf growth 48h	MARV entry inh	Shiga inhibitor	Pf growth 96h
COc1cccc(CC(=O)N2CCC(n3nccc3NC(=O)C3CC3)CC2)c1	?	–	–	–	–	–
COc1ccc(-c2cn3cc(Br)cnc3n2)cc1	–	25	–	?	–	–
Nc1nc(Nc2ccccc2F)nc(N2CCCC2)c1[N+](=O)[O-]	–	50.9	–	?	106.8	–
CC(=O)N1CCN(c2csc3ccc(F)cc3c2=O)CC1	–	·	·	·	·	·
O=C(C[n+]1cc(Br)cc2ccccc21)c1ccc(Cl)cc1	?	–	?	–	–	13µM
c1ccc(-n2ccnc2)cc1	·	–	–	·	–	–
COc1ccccc1-n1cc(-c2ccccc2)c2c(=S)nc[nH]c21	·	–	13µM	·	–	?
CCCCn1c(SCc2nnc(-c3ccccc3)o2)nc2c1c(=O)n(C)c(=O)n2C	–	24	?	–	–	–
O=C(c1ccccc1)c1cccc(NC(=O)C2CC2)c1	–	–	–	–	–	·
COc1ccc2oc(=O)c(C(=O)N3c4ccccc4CC3C)cc2c1 (stereo unspecified)	–	–	·	–	–	–
CCC/C(O)=C1\C(=O)CC(C)(C)CC1=NCCO	–	–	–	–	–	–
COC(=O)CC1SCCNC1=O (stereo unspecified)	?	–	–	–	–	–
CC(=O)c1ccc(OCc2cc(C(=O)N(C)C(C)c3nccs3)no2)cc1 (stereo unspecified)	·	30	–	·	35	–
NS(=O)(=O)c1cccc(NC(=O)/C=C/c2cccs2)c1	?	30	–	–	48	–
Cc1ccccc1NC(=O)CSc1nc(Nc2ccccc2)nc(N2CCOCC2)n1	–	–	?	?	–	·
NC(=O)c1cccc(-c2cc(Nc3ccc(OC(F)(F)F)cc3)ncn2)c1	·	13	13µM	·	–	15µM
CC1CCN(c2c(NCC3CCC(C(=O)NC4CCCCCC4)CC3)c(=O)c2=O)CC1 (stereo unspecified)	·	–	?	·	–	?
O=C1NC(=O)C2(Cc3ccccc3N3CCCC32)C(=O)N1c1ccccc1 (stereo unspecified)	–	–	–	–	–	?
CCN(CC)S(=O)(=O)c1ccc(/C=C/C(=O)N(c2ccccn2)C2CCCCC2)cc1	·	–	–	–	–	4.7µM
Cn1ccnc1SCC(=O)Nc1ccc(Cl)cn1	–	23	–	?	–	–
Cc1cc(C(=O)COC(=O)c2ccc3c(c2)NC(=O)CS3)c(C)n1CC1CCCO1 (stereo unspecified)	–	37.9	–	?	55.9	–
COc1cccc(C2/C(=C(\O)c3ccc4c(c3)OCCO4)C(=O)C(=O)N2c2nnc(C)s2)c1 (stereo unspecified)	·	–	–	·	–	?
CCCOc1ccc2cc(-c3ccccn3)c(=O)oc2c1	2.8µM	39	–	1.8µM	–	–
COc1ccc(C(=O)N2CCC(C(=O)Nc3ccc(Cl)cc3)CC2)cc1	–	·	·	–	·	·
CC1=NN(c2nc(-c3ccc(C)cc3)cs2)C(=O)C1N=Nc1cccc(O)c1 (stereo unspecified)	–	–	–	?	–	–
CC12COC3(P(=O)(c4ccccc4)c4ccccc4)CC1CCC23CP(=O)(c1ccccc1)c1ccccc1 (stereo unspecified)	?	–	1.2µM	?	–	0.93µM
N#Cc1nc(COc2ccccc2)oc1NCCCn1ccnc1	?	27	?	–	33	?
Cc1cc(N2CCCCC2)nc(SCc2ccc(C#N)cc2)n1	?	–	14.7µM	?	–	·
CCCNC(=O)Cn1c(=O)n(C)c2ccccc21	·	–	–	·	–	–
CN(C1=C(N2CCCCC2)C(=O)c2ccccc2C1=O)c1ccccc1	?	–	8.3µM	?	–	·
